Compound activity: PubChem, Milwaukee Institute for Drug Discovery
In the library only some 6.9% were active in any assay of this set; here they are far more common.
Cy5 interf NS3h: enhances or quenches Cy5 fluorescence in NS3h assay. Cy5-dT15 DNA with NS3h, fluorescence interference; actives lie on both sides; signal over control mean, under 1 quenches. AID 720488. hit rate 6% among 16,000. fluorescence interference ratio at 100 µM;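 active = compound fluorescence over control fluorescence at most 0.8, a quencher, or at least a set upper limit, an enhancer; inactive = ratio between 0.8 and the set upper limit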
NS3h inh CB: blocks HCV NS3 helicase binding to DNA; NS3h Cy5-dT15 DNA binding, fluorescence polarization; inhibition, % at 100 µM; hit rate 1.6% among 16,000;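 active = inhibition above the average over every tested compound plus 3 SD, cut at about 40% in these data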
Numbers without * were called inactive.

Screening Cc1ccc(-c2cc(NC(=O)c3ccc(F)cc3)n[nH]2)cc1 returned Cy5 interf NS3h 1 and NS3h inh CB 13.
For COc1cc(/C=C2/SC(=S)N(CCC(=O)Nc3ccc4c(c3)OCO4)C2=O)cc(OC)c1OC the results were Cy5 interf NS3h 0.98 and NS3h inh CB 0.
For O=C(O)CCCN1C(=O)C(=O)C(=C(O)c2ccc(Cl)cc2)C1c1ccccc1 (stereo unspecified) the results were Cy5 interf NS3h 1.1 and NS3h inh CB 31.
COc1ccc(C(=O)NCc2ccncc2)cc1[N+](=O)[O-] was read as Cy5 interf NS3h 1.1 and NS3h inh CB -3.
CCOc1ccc(Cl)cc1/C=C1/SC(=S)N(c2ccccc2)C1=O was read as Cy5 interf NS3h 1.1 and NS3h inh CB 9.
For COc1ccc(N(CC(=O)Nc2ccccc2Cl)S(=O)(=O)c2ccc(C)cc2)c(OC)c1 the results were Cy5 interf NS3h 1.2* and NS3h inh CB -1.
CS(=O)(=O)c1ccc2nc(NC(=O)c3ccccc3)sc2c1 was read as Cy5 interf NS3h 1.1 and NS3h inh CB 13.
O=C(NNC(=O)C(c1ccccc1)c1ccccc1)C(c1ccccc1)c1ccccc1 was read as Cy5 interf NS3h 0.97 and NS3h inh CB -6.
Screening Cc1ccc(C)c(OCC(O)CN2CCN(c3ccccn3)CC2)c1 (stereo unspecified) returned Cy5 interf NS3h 1 and NS3h inh CB -10.
Screening COc1ccc(C(=O)N/C(=C\c2ccc(-c3cccc([N+](=O)[O-])c3)o2)C(=O)NCCCN2CCOCC2)cc1 returned Cy5 interf NS3h 0.77* and NS3h inh CB 11.
O=C1CCC(=O)N1c1ccc(Oc2cccc(Oc3ccc(N4C(=O)CCC4=O)cc3)c2)cc1 was read as Cy5 interf NS3h 1.1 and NS3h inh CB 2.
Screening O=C1C=C(Nc2ccccc2)C(=O)N1c1ccccc1Cl returned Cy5 interf NS3h 1 and NS3h inh CB 11.
For Cc1ccc(/C=C(\C#N)c2nc3ccccc3s2)cc1 the results were Cy5 interf NS3h 0.86 and NS3h inh CB 3.
Screening COc1cc(NC(=O)COc2ccc3ccccc3c2)cc(OC)c1 returned Cy5 interf NS3h 1.1 and NS3h inh CB 18.
COC(=O)/C=C1\Nc2cc([N+](=O)[O-])ccc2NC1=O was read as Cy5 interf NS3h 0.72* and NS3h inh CB 12.
For CC(C)Oc1cccc(C(=O)Nc2ccc(Cl)cn2)c1 the results were Cy5 interf NS3h 1 and NS3h inh CB -4.
O=C(NCCc1ccccc1)c1nn2c(c1Br)NC(c1cccs1)CC2C(F)(F)F (stereo unspecified) was read as Cy5 interf NS3h 0.54* and NS3h inh CB 4.
O=C1C(=O)N(c2ccccn2)C(c2cccc(Cl)c2)C1=C(O)c1ccc(Cl)cc1 (stereo unspecified) was read as Cy5 interf NS3h 1 and NS3h inh CB 3.
O=C(CCN1C(=O)/C(=C/c2ccc(F)cc2)SC1=S)Nc1ccc(F)c(Cl)c1 was read as Cy5 interf NS3h 1.1 and NS3h inh CB 2.
For COc1ccc(-c2c(C#N)c(N)c(C#N)c3c2CCCC3)cc1 the results were Cy5 interf NS3h 0.89 and NS3h inh CB 15.
`Cc1ccc(C(=O)NC(NC(=S)Nc2cccc3ccccc23)C(Cl)(Cl)Cl)cc1` (stereo unspecified) gave Cy5 interf NS3h 0.71* and NS3h inh CB 5.
`O=C(Nc1ccc(Oc2ccccc2)cc1)C(F)(F)F` gave Cy5 interf NS3h 0.78* and NS3h inh CB 14.
For CCOC(=O)c1ccc(N2NC(=O)/C(=C/c3cccc(I)c3)C2=O)cc1 the results were Cy5 interf NS3h 0.79* and NS3h inh CB 20.
`O=C1C(=C2c3ccccc3C(=O)C2C2c3ccccc3Oc3ccccc32)C(=O)c2ccccc21` (stereo unspecified) gave Cy5 interf NS3h 0.8* and NS3h inh CB -2.
CCOC(=O)c1ccc(NC(=S)NC(=O)c2ccco2)cc1 was read as Cy5 interf NS3h 0.94 and NS3h inh CB 7.
`COc1ccc(OC)c(CN2CCN(Cc3ccccc3F)CC2)c1` gave Cy5 interf NS3h 1 and NS3h inh CB -8.
Screening CCOC(=O)c1ccc(N2NC(=O)/C(=C/c3ccc(O)c(OCC)c3)C2=O)cc1 returned Cy5 interf NS3h 0.73* and NS3h inh CB 2.
Screening CCOc1cc(C=C2C(=O)NC(=S)N(CC)C2=O)ccc1O returned Cy5 interf NS3h 0.9 and NS3h inh CB 32.
O=C1c2cccc3cccc(c23)C(=O)N1/N=C\c1cccc([N+](=O)[O-])c1 was read as Cy5 interf NS3h 0.74* and NS3h inh CB -8.
For C/C(=N/N=C1\NC(=O)C(CC(=O)Nc2ccc(C(=O)O)cc2)S1)c1ccc([N+](=O)[O-])cc1 (stereo unspecified) the results were Cy5 interf NS3h 1.1 and NS3h inh CB 7.
`Cc1nc2sc3c(c2c2nncn12)CCCC3` gave Cy5 interf NS3h 0.66* and NS3h inh CB 6.
`CCOC(=O)c1ccccc1NC(=O)CCNS(=O)(=O)c1ccccc1[N+](=O)[O-]` gave Cy5 interf NS3h 0.9 and NS3h inh CB 13.
For Nc1nonc1C(=O)NCCNC(=O)c1cccc(Br)c1 the results were Cy5 interf NS3h 0.71* and NS3h inh CB 14.
`Cc1ccc(-c2nc3ccccc3o2)cc1NC(=S)NC(=O)/C=C/c1ccccc1` gave Cy5 interf NS3h 1.1 and NS3h inh CB 2.
`COc1ccc(CN2CCN(Cc3ccc(C)cc3)CC2)cc1OC` gave Cy5 interf NS3h 1 and NS3h inh CB -9.
O=C(COc1cccc2ccccc12)NCc1ccccn1 was read as Cy5 interf NS3h 0.91 and NS3h inh CB 1.
Screening O=C(NC(=S)Nc1cccc(-c2nc3cc(Cl)ccc3o2)c1)c1ccco1 returned Cy5 interf NS3h 0.95 and NS3h inh CB 3.
COc1cc(C=C2C(=O)N(C)C(=O)N(C)C2=O)cc(Br)c1OCc1ccccc1 was read as Cy5 interf NS3h 0.98 and NS3h inh CB 32.
O=C(Nc1nccs1)c1cccc(N2C(=O)c3ccccc3C2=O)c1 was read as Cy5 interf NS3h 1.2* and NS3h inh CB -41.
Screening CCN(CC)c1ccc(NC(=O)CCN2C(=O)c3ccccc3C2=O)cc1 returned Cy5 interf NS3h 0.6* and NS3h inh CB 2.
`Cc1cccc(C)c1NC(=O)CSc1nc2ccccc2[nH]1` gave Cy5 interf NS3h 0.97 and NS3h inh CB 2.
CCCc1cc(=O)n2[nH]c(-c3ccc(F)cc3)cc2n1 was read as Cy5 interf NS3h 0.87 and NS3h inh CB 0.
Screening CNc1nc2ccc(C)cn2c(=O)c1/C=N\O returned Cy5 interf NS3h 1 and NS3h inh CB -4.
Screening COc1ccc(NC(=O)/C(C#N)=C/c2cccnc2)cc1 returned Cy5 interf NS3h 0.98 and NS3h inh CB 7.
CCCc1noc(-c2ccc(C(C)(C)C)cc2)n1 was read as Cy5 interf NS3h 0.71* and NS3h inh CB 7.
For O=C(NC(=S)Nc1cc(Cl)c(Cl)cc1Cl)c1ccco1 the results were Cy5 interf NS3h 1 and NS3h inh CB -4.
CCOC(=O)c1c(NC(=O)c2sc3cc(C)ccc3c2Cl)sc(C(N)=O)c1C was read as Cy5 interf NS3h 0.79* and NS3h inh CB 7.
For CC(C)CN1C(=O)/C(=C/c2cccs2)SC1=S the results were Cy5 interf NS3h 0.93 and NS3h inh CB 12.
`O=C(c1ccccc1)N1CCN=C1c1ccccc1` gave Cy5 interf NS3h 0.88 and NS3h inh CB -8.
For COc1ccc(N2C(=O)NC(=O)/C(=C\c3cc(OC)c(OC)cc3OC)C2=O)cc1 the results were Cy5 interf NS3h 1 and NS3h inh CB 1.
Screening CCOc1ccc(C(=O)Nc2ccc(O)c(-c3nc4ccccc4s3)c2)cc1Cl returned Cy5 interf NS3h 1.1 and NS3h inh CB -13.
